Measurements as given in PubChem BioAssay (NCATS).
Where “and” joins values, the source holds several entries; their conditions need not be identical. Identical values can stand only once. Inconclusive results are not listed. Calls of active or inactive are those of the source. Calls come from the whole dose curve; as a rule, active = well fitted curve in the direction sought with a large enough effect; inconclusive = small, poorly fitted or top-dose-only effect, or another doubt; inactive = no such curve, though single readings can be large or run the other way. Where a SMILES comes first, the peptide text is derived from it. [ ]: non-standard residue; d: D form. pGlu = O=C1CC[C@@H](C(=O)O)N1

assay: qHTS Assay for Identifying Gametocytocidal Compounds (AID 743244);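 for max response: actives lower the fluorescent signal which means gametocytes are killed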; details: P. falciparum 3D7 stage III-V gametocytes, alamarBlue, 72 h; max response: active compounds read low
Method in brief: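 Fluorescence at Ex 525/Em 598 nm, recorded 24 h after alamarBlue addition, reports residual metabolic activity of 3D7 gametocytes (stages III–V) following 72 h compound exposure at 37 °C, 5% CO2.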
% is set by controls: 0 for no effect and ±100 for the full control effect; potency is the fitted concentration of half-maximal effect.

SMILES | max response | Potency
CN1C(=O)OC(C)(C)C1=O | 8.47% (inactive) | 
Nc1ncnc2c1ncn2CCOCP(=O)(O)O | -0.768% (inactive) | 
CC1=C(/C=C/C(C)=C/C=C/C(C)=C/C(=O)Oc2c(C)c(C)c3c(c2C)CC[C@@](C)(CCC[C@H](C)CCC[C@H](C)CCCC(C)C)O3)C(C)(C)CCC1 | 0.0927% (inactive) | 
NC[C@H]1O[C@H](O[C@H]2[C@H](O)[C@@H](O[C@H]3O[C@H](CO)[C@@H](O)[C@H](N)[C@H]3O)[C@H](N)C[C@@H]2N)[C@H](O)[C@@H](O)[C@@H]1O | 19.4% (inactive) | 
CCC[C@@H]1C[C@@H](C(=O)N[C@@H]([C@H]2O[C@H](SC)[C@H](O)[C@@H](O)[C@H]2O)[C@H](C)Cl)N(C)C1 | -8.48% (inactive) | 
Cc1cc(C)c(NC(=O)C[C@H](CC(=O)O)c2cccc3ccccc23)c(C(=O)N2CCC3(CCCC3)CC2)c1 | -8.09% (inactive) | 
CCCc1ccc(C(=O)O)cc1 | 0.792% (inactive) | 
OC/C=C/c1ccccc1 | 2.6% (inactive) | 
CCCCCCCCCCCCCC(=O)OCC(COP(=O)([O-])OCC[N+](C)(C)C)OC(=O)CCCCCCCCCCCCC (stereo not drawn) | 8.75% (inactive) | 
C=CCOc1ccc(CC(=O)O)cc1Cl | 22.7% (inactive) | 
C[C@H](N)C(=O)N[C@@H](C)P(=O)(O)O | 2.87% (inactive) | 
CCC(O)c1ccccc1 (stereo not drawn) | 11% (inactive) | 
CC(=O)N[C@@H](C=O)[C@@H](O)[C@H](O)[C@H](O)CO | 11.4% (inactive) | 
Cc1cc(C(=O)NCCc2ccc(S(=O)(=O)NC(=O)NN3CCCCCC3)cc2)no1 | 4.46% (inactive) | 
CC(O)[C@@H]1NC(=O)[C@H](Cc2ccccc2)NC(=O)[C@H](C(C)O)NC(=O)[C@H](CCCCN)NC(=O)[C@H](Cc2c[nH]c3ccccc23)NC(=O)[C@H](Cc2ccccc2)NC(=O)[C@H](Cc2ccccc2)NC(=O)[C@H](CC(N)=O)NC(=O)[C@H](CCCCN)NC(=O)[C@@H](NC(=O)CNC(=O)[C@H](C)N)CSSC[C@@H](C(=O)O)NC(=O)[C@H](CO)NC1=O (stereo partly drawn) | 1.43% (inactive) | 
Cc1nc(NS(=O)(=O)c2ccc(N)cc2)nc(C)c1Br | 21.7% (inactive) | 
O=C(O)COc1ccccc1/C=N/NC(=O)c1ccncc1 | 1.32% (inactive) | 
CO[C@H]1C[C@H](O[C@@H]2/C(C)=C/C[C@@H]3C[C@@H](C[C@]4(CC[C@H](C)[C@@H](C5CCCCC5)O4)O3)OC(=O)[C@@H]3C=C(C)/C(=N/O)[C@H]4OC/C(=C\C=C\[C@@H]2C)[C@]43O)O[C@@H](C)[C@@H]1O | -14.2% (inactive) | 
CC(C)(C)c1ccc2c(S(=O)(=O)O)c(C(C)(C)C)ccc2c1 | 10.3% (inactive) and 35.8% (inactive) | 

SMILES | max response | Potency
C#C[C@]1(O)CC[C@H]2[C@@H]3CCC4=C(CCC(=O)C4)[C@H]3CC[C@@]21C | 12.4% (inactive) | 
CC1CC(OC(=O)C(O)c2ccccc2)CC(C)(C)C1 (stereo not drawn) | 25% (inactive) | 
CCc1cn([C@H]2C[C@H](O)[C@@H](CO)O2)c(=O)[nH]c1=O | 16.3% (inactive) | 
NS(=O)(=O)c1cc2c(cc1Cl)NC(Cc1ccccc1)NS2(=O)=O (stereo not drawn) | 18.5% (inactive) | 
C[C@H](CCCC(C)(C)O)[C@H]1CC[C@H]2[C@@H]3CC=C4C[C@@H](O)CC[C@]4(C)[C@H]3CC[C@]12C | -7.2% (inactive) | 
NC(=O)OCC(O)COc1ccc(Cl)cc1 (stereo not drawn) | 9.36% (inactive) | 
O=C(O)/C=C/c1ccccc1 | 0.36% (inactive) | 
CCCCC(O)c1ccccc1 (stereo not drawn) | -2.26% (inactive) | 
O=C(CCCN1CCN2CCCC2C1)c1ccc(F)cc1 (stereo not drawn) | 7.46% (inactive) | 
CC(C)c1nc(N(C)S(C)(=O)=O)nc(-c2ccc(F)cc2)c1/C=C/C(O)CC(O)CC(=O)O (stereo not drawn) | 12% (inactive) | 
C=CC1=C(C(=O)O)N2C(=O)[C@@H](NC(=O)/C(=N\O)c3csc(N)n3)[C@H]2SC1 (stereo in doubt) | 1.2% (inactive) and 8.54% (inactive) | 
CC[C@H](CC[C@@H](C)[C@H]1CC[C@H]2[C@@H]3CC=C4C[C@@H](O)CC[C@]4(C)[C@H]3CC[C@]12C)C(C)C | 14.2% (inactive) | 
c1ccc2c(c1)OCC(CN1CCCCC1)O2 (stereo not drawn) | -2.04% (inactive) | 
OCCN1CCN(CC/C=C2/c3ccccc3Sc3ccc(Cl)cc32)CC1 | -5.02% (inactive) | 
CC[C@H](C)[C@H](NC(=O)[C@H](Cc1ccccc1)NC(=O)[C@H](C)NC(=O)[C@H](CC(=O)O)NC(=O)[C@H](CCCCN)NC(=O)[C@H](CO)NC(=O)[C@@H]1CCCN1C(=O)[C@@H]1CCC(=O)N1)C(=O)NCC(=O)N[C@@H](CC(C)C)C(=O)N[C@@H](CCSC)C(N)=O ([pGlu]PSKDAFIGLM-NH2) | 13.3% (inactive) | 
CC1CS(=O)(=O)CCN1/N=C/c1ccc([N+](=O)[O-])o1 (stereo not drawn) |  | 14.1 µM (active)
Cc1cc(O)c2c(c1)O[C@@]1(C)CC[C@H]3C(C)(C)CCCC34CO[C@@H]2[C@H]41 (stereo partly drawn) | 20.1% (inactive) | 
O=C(CCCCCCCCCCCCC1CCCC1)Nc1ccc(S(=O)(=O)c2ccc(NC(=O)CCCCCCCCCCCCC3CCCC3)cc2)cc1 | 1.73% (inactive) | 
Cn1c(=O)c2c(ncn2CCOC(=O)C(C)(C)Oc2ccc(Cl)cc2)n(C)c1=O | 17.7% (inactive) | 
